Assay results as given in PubChem BioAssay AID651658 (Broad Institute, 2012).
In all, about 340,000 compounds went through this assay and about 5,100 (1.5%) were called active. The sample as a whole holds a higher share of actives than the screen did. Values without a mark were called inactive.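 Rule for the calls: active = mean Tm shift, scaled 0 neutral to 100 positive control, at about 1.3% or above, every replicate too (limit read from the data); inconclusive = no clear call, values can overlap the other calls; inactive = the rest.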

These molecules were tested against Fibroblast growth factor 22 (Homo sapiens) (UniProt Q9HCT0) (assay: FGF22 ligand-induced thermal stabilization – biophysical, thermal shift, single point, FGF22 synaptogenesis inhibitor project, primary screen (AID 651658)). Conditions: recombinant FGF22 thermal shift, SYPRO orange fluorescence; at 9.99 µM; hits give high values; percent of sucrose octasulfate shift, DMSO zero.
Sequence of Fibroblast growth factor 22 (Homo sapiens) (Q9HCT0 whole entry, looked up): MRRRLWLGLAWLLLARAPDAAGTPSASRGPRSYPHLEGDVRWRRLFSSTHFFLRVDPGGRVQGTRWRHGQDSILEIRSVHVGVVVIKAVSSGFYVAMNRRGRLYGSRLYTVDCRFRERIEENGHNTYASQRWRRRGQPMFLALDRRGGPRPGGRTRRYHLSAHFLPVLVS
In the case of `COc1ccc2c3c(n(C)c2c1)[C@@H](CO)N(C(=O)C1CC1)CC31CN(C(=O)C2CCOCC2)C1`, the activity (Tm shift, normalised) is reported as -0.006%.
Work on `Cc1cccc(-c2ccc([C@@H]3[C@@H](CO)N4CCCCN(S(=O)(=O)c5cccs5)C[C@H]34)cc2)c1` yielded an activity (Tm shift, normalised) of -0.206%.
`O=C(O)c1cccc(S(=O)(=O)Nc2ccc(O)cc2Sc2nc3ccccc3s2)c1` was tested, and the activity (Tm shift, normalised) was 15.9% (active).
Work on `CC(=O)NCCc1ccc(S(=O)(=O)Nc2ccc(C)c(S(=O)(=O)N3CCOCC3)c2)cc1` yielded an activity (Tm shift, normalised) of -0.312%.
Molecule `C[C@H](CO)N1C[C@H](C)[C@@H](CN(C)C(=O)Cc2ccncc2)Oc2ncc(C3=CCCCC3)cc2C1=O` has an activity (Tm shift, normalised) of 0.188%.
For `Cc1ccc2[nH]c(=O)c(CN3CCCCC3)c(-c3ccccc3)c2c1`, the activity (Tm shift, normalised) was 43.2% (active).
For `COc1ccccc1NC(=O)CSc1nnc(CNC(=O)c2ccccc2F)o1`, the activity (Tm shift, normalised) was 0.09%.
`CCCC#Cc1ccc2c(c1)O[C@@H](CN(C)C(=O)c1cccnc1)[C@H](C)CN([C@H](C)CO)S2(=O)=O` was tested, and the activity (Tm shift, normalised) was -0.014%.
Molecule `C[C@@H]1CN([C@@H](C)CO)C(=O)Cc2cc(NS(C)(=O)=O)ccc2O[C@H]1CN(C)S(=O)(=O)c1ccc(F)cc1` has an activity (Tm shift, normalised) of 0.13%.
`CC(C)NC(=O)Nc1ccc2c(c1)C(=O)N(C)[C@H]1CC[C@H](CC(=O)NCc3ccc(F)cc3)O[C@H]1CO2` gave an activity (Tm shift, normalised) of 0.053%.
For `CC(C)c1cc(N=O)cc(C(C)C)c1O`, the activity (Tm shift, normalised) was -0.097%.
`COc1cccc(NC(=O)Nc2ccc(F)cc2)c1` was tested, and the activity (Tm shift, normalised) was 45.2% (active).
For `CNC(=O)C[C@H]1C(=O)N(c2ccc(OC)cc2)C[C@@H]1Cc1ccccc1`, the activity (Tm shift, normalised) was 43.3% (active).
Molecule `O=C(C1CCCCC1)N1[C@H](CO)[C@@H](c2ccccc2)C12CN(Cc1cccc(Cl)c1)C2` has an activity (Tm shift, normalised) of -0.133%.
`COCc1cn(CC[C@H]2CC[C@H](NC(=O)Nc3ccc4c(c3)OCO4)[C@@H](CO)O2)nn1` showed an activity (Tm shift, normalised) of -0.239%.
`CN(C)C(=O)C[C@H]1CC[C@H](NC(=O)NC2CCCC2)[C@@H](CO)O1` gave an activity (Tm shift, normalised) of -0.127%.
In the case of `COc1ccc(CC2(CO)CCN(Cc3cnn(C)c3)CC2)cc1`, the activity (Tm shift, normalised) is reported as 0.198%.
`O=C(CN1C(=O)S/C(=C\c2ccccc2F)C1=O)NCCCn1ccnc1` was tested, and the activity (Tm shift, normalised) was -0.15%.
For `C[C@H](NC(=O)C[C@H]1CC[C@H]2[C@@H](COC[C@H](O)CN2C(=O)Nc2cccc(Cl)c2)O1)c1ccccc1`, the activity (Tm shift, normalised) was 0.797%.
`COc1cc2c(=O)n(C)c3ccccc3c2cc1OC` showed an activity (Tm shift, normalised) of 0.02%.
For `O=C(NCC[C@@H]1CC[C@H](NC(=O)C2CC2)[C@@H](CO)O1)c1cc(Cl)cc(Cl)c1`, the activity (Tm shift, normalised) was -0.053%.
For `C[C@H](CO)N1C[C@H](C)[C@@H](CN(C)C(=O)c2cnccn2)Oc2ncc(-c3ccccc3F)cc2C1=O`, the activity (Tm shift, normalised) was -0.163%.
In the case of `CCCNC(=O)N1CC2(CCN(C(=O)C3CC3)CC2)c2c([nH]c3cc(OC)ccc23)[C@H]1CO`, the activity (Tm shift, normalised) is reported as -0.002%.
With `C=CCc1ccc(OCC(O)CN2CCN(Cc3ccccc3)CC2)c(OC)c1` (stereo not drawn) the activity (Tm shift, normalised) was 43.3% (active).
Work on `CSc1ccc(CN(C)CC(=O)NCc2ccc(F)cc2)cc1` yielded an activity (Tm shift, normalised) of 0.292%.
In the case of `C[C@@H]1CN([C@H](C)CO)C(=O)c2cccc(NC(=O)c3nc4ccccc4s3)c2O[C@@H]1CN(C)C`, the activity (Tm shift, normalised) is reported as 0.121%.
`O=C(C[C@H]1C[C@@H]2c3cc(NC(=O)Nc4ccc(C(F)(F)F)cc4)ccc3O[C@@H]2[C@@H](CO)O1)NCC1CC1` was tested, and the activity (Tm shift, normalised) was 5.86% (active).
`C[C@@H]1CN([C@@H](C)CO)C(=O)Cc2cc(NC(=O)Nc3cccc4ccccc34)ccc2O[C@H]1CN(C)CC1CCCCC1` gave an activity (Tm shift, normalised) of 0.094%.
For `NS(=O)(=O)c1ccc(NC(=O)COC(=O)CCc2c[nH]c3ccccc23)cc1`, the activity (Tm shift, normalised) was 43.3% (active).
`Cc1cccc(-n2cnc(C(=O)NNC(=S)Nc3ccccc3)c2)n1` showed an activity (Tm shift, normalised) of 0.832%.
`O=C(CNC(=O)c1ccco1)NNC(=O)c1ccc(Br)cc1` gave an activity (Tm shift, normalised) of -0.466%.
For `O=C(Nc1cccc(Cl)c1)c1cc([N+](=O)[O-])ccc1N1CCN(CCO)CC1`, the activity (Tm shift, normalised) was 0.039%.
For `CC(=NNC(=O)c1ccc2nc[nH]c2c1)c1ccc(Br)cc1`, the activity (Tm shift, normalised) was 0.573%.
Work on `COc1cccc(S(=O)(=O)N[C@@H]2C=C[C@H](CC(=O)NC3CCC3)O[C@H]2CO)c1` yielded an activity (Tm shift, normalised) of 0.557%.
With `CCCNC(=O)Nc1ccc2c(c1)C(=O)N(C)C[C@H](OC)[C@@H](C)CN(C)[C@@H](C)CO2` the activity (Tm shift, normalised) was -0.468%.
Work on `CO[C@@H]1CN(C)C(=O)c2ccc(NC(=O)C3CCC3)cc2OC[C@H](C)NC[C@H]1C` yielded an activity (Tm shift, normalised) of -0.059%.
`COc1cccc(-c2ccc3c(c2)[C@@H]2[C@@H](CCN2S(=O)(=O)C2=NC(C)C=N2)[C@@H](CO)N3C)c1` (stereo partly drawn) gave an activity (Tm shift, normalised) of -0.294%.
Molecule `O=C1c2ccccc2C(=O)N1CCCCCCN1C(=O)c2ccccc2C1=O` has an activity (Tm shift, normalised) of -0.045%.
For `CCCNS(=O)(=O)c1ccc(CCC(=O)N2CCCC2)cc1`, the activity (Tm shift, normalised) was 43% (active).
`CC=Cc1ccc2n(c1=O)C[C@@H]1[C@@H](CO)[C@H](C(=O)NCCC)[C@H]2N1C(=O)C1CC1` (mixture of isomers) was tested, and the activity (Tm shift, normalised) was -0.404%.
`O=C(NN=Cc1ccc([N+](=O)[O-])cc1)C1CC1` was tested, and the activity (Tm shift, normalised) was -0.001%.
`COC(=O)c1cccc(N(CC(=O)NCC2CCCO2)C(=O)CCC(=O)Nc2cc(C)on2)c1` (stereo not drawn) was tested, and the activity (Tm shift, normalised) was 43% (active).
For `COc1ccc(OCc2n[nH]c(=S)n2N)cc1`, the activity (Tm shift, normalised) was 0.243%.
With `CCn1c(-c2ccncc2)n[nH]c1=S` the activity (Tm shift, normalised) was 0.117%.
For `CCS(=O)(=O)NCC[C@H]1CC[C@@H](NC(=O)Nc2cc(Cl)cc(Cl)c2)[C@@H](CO)O1`, the activity (Tm shift, normalised) was 0.003%.
`O=C(N[C@H]1CC[C@@H](CCNS(=O)(=O)c2ccc(F)cc2)O[C@@H]1CO)c1ccccn1` showed an activity (Tm shift, normalised) of 0.123%.
For `CCCCN(C(=O)/C=C/c1ccco1)c1c(N)n(CC(C)C)c(=O)[nH]c1=O`, the activity (Tm shift, normalised) was 43.9% (active).
`COc1ccc(N2CCN(C(=O)COC(=O)c3cccc(S(=O)(=O)Nc4ccccc4OC)c3)CC2)cc1` was tested, and the activity (Tm shift, normalised) was -0.159%.
